Inconclusive results are not listed. Activity calls are given as the source filed them. Unless noted, calls follow the shape of the dose curve; as a rule, active = well fitted curve in the direction sought with a large enough effect; inconclusive = small, poorly fitted or top-dose-only effect, or another doubt; inactive = no such curve, though single readings can be large; an effect the other way counts as inactive or inconclusive.
How the values were obtained:
[1] = AP1 Signaling Pathway (AID 357; active = well fitted curve in either direction with a large enough effect, not every such curve was filed as active;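 also: ME-180 reporter cells stimulated with EGF at its EC50 level; % is scaled to controls: 0 for no effect and ±100 for the full control effect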); details: ME-180 AP-1-bla reporter, EGF-induced, beta-lactamase ratio, 5 h; at 7.69 µM (top of the series) unless noted
Method in brief: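 In this screen, ME-180 cells in Opti-MEM with 0.5% dialyzed FBS received EC50 EGF and compound titrations for 5 h. AP-1 reporter beta-lactamase was detected via CCF4 ratio, giving AC50 for positive and negative modulators.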

[2] = NFAT Signaling Pathway (AID 444; active = well fitted curve in either direction with a large enough effect, not every such curve was filed as active;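 also: carbachol stimulus at about its EC50 of 1 µM final; % is scaled to controls: 0 for no effect and ±100 for the full control effect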); details: Jurkat NFAT-bla M1, carbachol, beta-lactamase ratio, 5 h; at 7.69 µM (top of the series) unless noted
Method in brief: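 Jurkat cells carrying an NFAT-driven β-lactamase reporter and co-transfected muscarinic M1 receptor were treated with compound plus carbachol (1 uM final, an EC50 level) for 5 h at 37 °C. CCF4 loading followed for 1 h at RT; 460/530 nm ratio gave %activity.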

[3] = biological target: Glucocorticoid receptor (Homo sapiens) (UniProt P04150); assay: GR-GFP Redistribution (AID 450;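 active = compounds whose dose series gives a full or clear partial fitted curve of increased nuclear translocation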; also: potency is read from the fitted curve at half-maximal effect); details: U2OS GR-GFP nuclear translocation, laser cytometry, 2 h
Sequence of Glucocorticoid receptor (Homo sapiens) (P04150 whole entry, looked up, the tested form may be a part): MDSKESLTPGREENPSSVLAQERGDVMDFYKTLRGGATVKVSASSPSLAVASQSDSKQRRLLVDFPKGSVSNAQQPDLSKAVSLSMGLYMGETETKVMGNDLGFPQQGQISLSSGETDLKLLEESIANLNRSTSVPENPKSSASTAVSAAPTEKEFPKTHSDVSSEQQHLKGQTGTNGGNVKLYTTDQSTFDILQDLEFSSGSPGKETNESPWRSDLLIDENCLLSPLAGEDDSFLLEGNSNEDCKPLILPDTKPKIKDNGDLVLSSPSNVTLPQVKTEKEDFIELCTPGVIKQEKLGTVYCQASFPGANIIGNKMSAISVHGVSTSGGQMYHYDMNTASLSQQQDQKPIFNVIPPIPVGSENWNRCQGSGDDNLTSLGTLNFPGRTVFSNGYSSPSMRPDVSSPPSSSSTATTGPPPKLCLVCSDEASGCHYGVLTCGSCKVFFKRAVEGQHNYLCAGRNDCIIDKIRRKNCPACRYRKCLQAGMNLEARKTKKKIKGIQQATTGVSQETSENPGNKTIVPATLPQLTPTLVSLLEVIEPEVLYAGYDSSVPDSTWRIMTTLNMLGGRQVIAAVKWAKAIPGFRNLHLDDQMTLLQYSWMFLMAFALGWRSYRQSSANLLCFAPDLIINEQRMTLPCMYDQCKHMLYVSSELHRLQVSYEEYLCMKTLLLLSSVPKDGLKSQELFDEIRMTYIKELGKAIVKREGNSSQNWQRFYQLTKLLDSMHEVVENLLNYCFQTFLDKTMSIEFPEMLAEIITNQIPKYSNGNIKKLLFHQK

[4] = biological target: Rap guanine nucleotide exchange factor 3 (Homo sapiens) (UniProt O95398); assay: Confirmatory qHTS for antagonist of cAMP-regulated guanine nucleotide exchange factor 3 (EPAC1) (AID 1645880); details: EPAC1 Rap1B-BODIPY-GDP exchange, fluorescence; activity, negative = inhibition: at 115 µM (top of the series); also: nearly all actives have a fitted effect of over 55% in size; also: potency is read from the fitted curve at half-maximal effect;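 as to activity, negative = inhibition: plate controls were DMSO only for no effect and full effect of the ATA control for full effect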
Sequence of Rap guanine nucleotide exchange factor 3 (Homo sapiens) (O95398 whole entry, looked up): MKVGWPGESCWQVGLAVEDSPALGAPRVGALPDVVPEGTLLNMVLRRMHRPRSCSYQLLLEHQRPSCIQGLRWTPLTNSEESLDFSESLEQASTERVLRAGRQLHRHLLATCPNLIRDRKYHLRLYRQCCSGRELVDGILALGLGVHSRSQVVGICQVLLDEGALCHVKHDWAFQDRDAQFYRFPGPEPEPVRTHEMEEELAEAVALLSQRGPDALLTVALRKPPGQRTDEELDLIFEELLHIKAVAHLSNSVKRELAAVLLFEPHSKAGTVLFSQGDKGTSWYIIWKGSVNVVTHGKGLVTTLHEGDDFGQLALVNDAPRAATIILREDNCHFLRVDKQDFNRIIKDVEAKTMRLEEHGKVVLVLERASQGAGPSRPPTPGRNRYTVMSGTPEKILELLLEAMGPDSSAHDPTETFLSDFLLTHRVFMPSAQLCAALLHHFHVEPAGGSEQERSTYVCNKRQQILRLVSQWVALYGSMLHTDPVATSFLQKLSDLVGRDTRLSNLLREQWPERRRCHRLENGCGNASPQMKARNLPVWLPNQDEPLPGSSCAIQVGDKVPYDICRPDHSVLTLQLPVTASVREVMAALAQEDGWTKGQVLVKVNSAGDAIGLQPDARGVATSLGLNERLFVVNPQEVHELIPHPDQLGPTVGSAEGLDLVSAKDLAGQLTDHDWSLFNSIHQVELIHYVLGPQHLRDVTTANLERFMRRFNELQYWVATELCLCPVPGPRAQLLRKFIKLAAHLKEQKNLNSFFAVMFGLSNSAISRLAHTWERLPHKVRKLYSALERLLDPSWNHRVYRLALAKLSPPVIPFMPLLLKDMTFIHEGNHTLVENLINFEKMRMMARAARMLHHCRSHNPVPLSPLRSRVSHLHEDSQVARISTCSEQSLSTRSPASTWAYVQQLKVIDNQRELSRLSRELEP
Method in brief: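 Released BODIPY-GDP fluoresces less than Rap1-bound BODIPY-GDP; the signal is followed at 480/540 nm at 5-min intervals over 30 min, after 5 min at room temperature. Reactions contain 100 nM EPAC1, 250 nM RAP1B-BODIPY-GDP and 50 uM GDP; results are normalized to ATA and DMSO.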

[5] = biological target: Rap guanine nucleotide exchange factor 3 (Homo sapiens) (UniProt O95398); assay: Confirmatory qHTS for agonist of cAMP-regulated guanine nucleotide exchange factor 3 (EPAC1) (AID 1645881); also: nearly all actives have a fitted effect of over 75% in size; also: potency is read from the fitted curve at half-maximal effect;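 as to activation: EPAC1 catalysed release of BODIPY-GDP from Rap1B seen as fluorescence loss; 100% = effect of cAMP agonist control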
[6] = biological target: Rap guanine nucleotide exchange factor 4 (Homo sapiens) (UniProt Q8WZA2); assay: Confirmatory qHTS for agonist of cAMP-regulated guanine nucleotide exchange factor 4 (EPAC2) (AID 1645884);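 also: nucleotide exchange releases bodipy-GDP from Rap1 and this lowers its fluorescence; nearly all actives have a fitted effect of over 65% in size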; also: potency is read from the fitted curve at half-maximal effect
Sequence of Rap guanine nucleotide exchange factor 4 (Homo sapiens) (Q8WZA2 whole entry, looked up): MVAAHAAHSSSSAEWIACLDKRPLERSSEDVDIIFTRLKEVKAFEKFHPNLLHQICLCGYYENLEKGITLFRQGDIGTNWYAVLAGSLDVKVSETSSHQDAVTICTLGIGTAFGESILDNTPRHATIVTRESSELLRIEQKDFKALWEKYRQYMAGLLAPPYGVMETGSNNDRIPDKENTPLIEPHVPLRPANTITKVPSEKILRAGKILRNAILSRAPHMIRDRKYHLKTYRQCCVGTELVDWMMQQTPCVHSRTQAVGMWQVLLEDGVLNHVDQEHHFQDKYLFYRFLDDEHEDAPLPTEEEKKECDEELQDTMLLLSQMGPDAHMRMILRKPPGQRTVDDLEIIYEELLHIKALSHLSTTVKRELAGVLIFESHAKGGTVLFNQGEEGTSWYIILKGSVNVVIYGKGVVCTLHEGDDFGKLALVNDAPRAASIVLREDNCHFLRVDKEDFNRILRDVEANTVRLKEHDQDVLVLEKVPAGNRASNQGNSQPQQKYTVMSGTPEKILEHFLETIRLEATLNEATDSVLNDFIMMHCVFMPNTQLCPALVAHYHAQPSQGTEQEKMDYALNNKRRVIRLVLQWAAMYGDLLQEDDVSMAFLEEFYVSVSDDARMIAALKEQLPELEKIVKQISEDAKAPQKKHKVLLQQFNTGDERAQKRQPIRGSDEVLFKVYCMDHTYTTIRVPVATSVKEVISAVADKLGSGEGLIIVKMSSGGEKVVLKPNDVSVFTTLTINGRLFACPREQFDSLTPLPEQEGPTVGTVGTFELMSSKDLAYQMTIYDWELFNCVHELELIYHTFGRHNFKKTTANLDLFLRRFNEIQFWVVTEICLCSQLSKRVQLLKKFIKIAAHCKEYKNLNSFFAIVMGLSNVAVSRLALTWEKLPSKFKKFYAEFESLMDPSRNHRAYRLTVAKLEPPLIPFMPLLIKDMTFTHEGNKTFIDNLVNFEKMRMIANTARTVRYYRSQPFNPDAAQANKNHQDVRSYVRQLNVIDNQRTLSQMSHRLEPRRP

[7] = biological target: Rap guanine nucleotide exchange factor 4 (Homo sapiens) (UniProt Q8WZA2); assay: Confirmatory qHTS for antagonist of cAMP-regulated guanine nucleotide exchange factor 4 (EPAC2) (AID 1645885); also: nearly all actives have a fitted effect of over 25% in size; also: potency is read from the fitted curve at half-maximal effect
[8] = biological target: Rap guanine nucleotide exchange factor 3 (Homo sapiens) (UniProt O95398); assay: Counterscreen qHTS for antagonist of cAMP-regulated guanine nucleotide exchange factor 3 (EPAC1) (AID 1645888); also: % of control where 0% means no effect
Method in brief: (§1)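 Measured: fluorescence of BODIPY-GDP bound to Rap1B, which falls as exchange proceeds. Conditions include 50 uM competing GDP, 5 and 30 min reads, and a later cAMP challenge for antagonist detection.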

[9] = biological target: Rap guanine nucleotide exchange factor 3 (Homo sapiens) (UniProt O95398); assay: Counterscreen qHTS for agonist of cAMP-regulated guanine nucleotide exchange factor 3 (EPAC1) (AID 1645889); also: nearly all actives have a fitted effect of over 40% in size; also: potency is read from the fitted curve at half-maximal effect; as to activation: % of control where 0% means no effect
Method in brief: as §1

[10] = biological target: Catechol O-methyltransferase (Homo sapiens) (UniProt P21964); assay: Confirmatory Screen for Target Class Profiling of Small Molecule Inhibitors of Methyltransferases (AID 1745852; calls by dose curve; also: potency is read from the fitted curve at half-maximal effect); details: MTase-Glo luminescence, SAH detection, recombinant enzyme; measured here: COMT max response; stronger effect = lower value
[11] = biological target: Guanidinoacetate N-methyltransferase (Homo sapiens) (UniProt Q14353); assay: as above; details: activity change, negative = inhibition: at 57.3 µM (top of the series) unless noted
[12] = biological target: Nicotinamide N-methyltransferase (Homo sapiens) (UniProt P40261); assay: as above; details: MTase-Glo luminescence, SAH detection, recombinant enzyme; measured here: NNMT max response; stronger effect = lower value
Sequence of Nicotinamide N-methyltransferase (Homo sapiens) (P40261 whole entry, looked up): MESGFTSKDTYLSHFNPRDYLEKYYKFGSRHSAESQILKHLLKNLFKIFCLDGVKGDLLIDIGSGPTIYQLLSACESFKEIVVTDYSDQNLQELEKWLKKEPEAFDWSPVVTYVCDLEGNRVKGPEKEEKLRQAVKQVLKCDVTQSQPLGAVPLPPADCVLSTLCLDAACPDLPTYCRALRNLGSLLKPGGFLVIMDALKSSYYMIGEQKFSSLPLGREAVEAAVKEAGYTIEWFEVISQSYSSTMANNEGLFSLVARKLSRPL

[13] = biological target: Phenylethanolamine N-methyltransferase (Homo sapiens) (UniProt P11086); assay: as above; details: MTase-Glo luminescence, SAH detection, recombinant enzyme; measured here: PNMT max response; stronger effect = lower value
Sequence of Phenylethanolamine N-methyltransferase (Homo sapiens) (P11086 whole entry, looked up): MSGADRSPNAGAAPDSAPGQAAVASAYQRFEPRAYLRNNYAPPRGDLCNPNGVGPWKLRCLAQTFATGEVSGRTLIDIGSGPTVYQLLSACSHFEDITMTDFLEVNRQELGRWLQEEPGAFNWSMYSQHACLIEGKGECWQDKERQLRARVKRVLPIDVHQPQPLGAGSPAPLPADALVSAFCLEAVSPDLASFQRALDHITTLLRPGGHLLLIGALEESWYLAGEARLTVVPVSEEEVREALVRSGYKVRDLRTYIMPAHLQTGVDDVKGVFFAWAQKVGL

[14] = Stat Signaling Pathway (AID 446; active = well fitted curve in either direction with a large enough effect, not every such curve was filed as active;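 also: ME-180 cervical cancer cells given 40 pM IL-6 alongside compound; SIE-controlled beta-lactamase reporter measured as 460/530 nm FRET emission ratio; % is scaled to controls: 0 for no effect and ±100 for the full control effect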)
Method in brief: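 Compound effects on IL-6-induced STAT reporter activity were measured in ME-180 cells. After overnight culture, cells were co-treated with 40 pM IL-6 for 5 hrs before beta-lactamase substrate loading at room temperature.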

[15] = qHTS Assay for Identification of Small Molecule Agonists for Hypoxia Response Element Signaling Pathway (AID 914; active = well fitted activation curve with a large enough effect in the signal ratio, with a control signal flat, not every such curve was filed as active; the % refers to the signal ratio; also: % of control where 0% means no effect); details: ME-180 (cervical carcinoma) HRE-bla reporter, beta-lactamase ratio, CoCl2, 17 h; activation: stronger effect = higher value
Method in brief: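 Positive modulation of EC50 CoCl2-induced hypoxia response element signaling is measured in ME-180 cells with a beta-lactamase reporter. Compounds are titrated, incubation runs 17 hours, and %Activity derives from the blue/green ratio.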

[16] = biological target: Tumor susceptibility gene 101 protein (Homo sapiens) (UniProt Q99816); assay: qHTS Assay for Iinhibitors of HIV-1 Budding by Blocking the Interaction of PTAP/TSG101: Hit Validation (AID 651600); also: potency is read from the fitted curve at half-maximal effect; nearly all actives have a fitted effect of over 70% in size
Method in brief: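 FITC-PTAP peptide (50 nM final) binding to Tsg101 binding domain (10 uM final) was measured by polarization after 20 min at r.t. with compounds, in 10 mM HEPES pH 7.5 buffer with 0.15 M NaCl and 0.01% Tween 20.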

[17] = biological target: Lysosomal acid glucosylceramidase (Homo sapiens) (UniProt P04062); assay: Glucocerebrosidase-p2 (AID 348; in the data active = potency below about 10 µM; also: potency is read from the fitted curve at half-maximal effect); details: purified GBA, blue fluorogenic substrate, 40 min
Sequence of Lysosomal acid glucosylceramidase (Homo sapiens) (P04062 whole entry, looked up): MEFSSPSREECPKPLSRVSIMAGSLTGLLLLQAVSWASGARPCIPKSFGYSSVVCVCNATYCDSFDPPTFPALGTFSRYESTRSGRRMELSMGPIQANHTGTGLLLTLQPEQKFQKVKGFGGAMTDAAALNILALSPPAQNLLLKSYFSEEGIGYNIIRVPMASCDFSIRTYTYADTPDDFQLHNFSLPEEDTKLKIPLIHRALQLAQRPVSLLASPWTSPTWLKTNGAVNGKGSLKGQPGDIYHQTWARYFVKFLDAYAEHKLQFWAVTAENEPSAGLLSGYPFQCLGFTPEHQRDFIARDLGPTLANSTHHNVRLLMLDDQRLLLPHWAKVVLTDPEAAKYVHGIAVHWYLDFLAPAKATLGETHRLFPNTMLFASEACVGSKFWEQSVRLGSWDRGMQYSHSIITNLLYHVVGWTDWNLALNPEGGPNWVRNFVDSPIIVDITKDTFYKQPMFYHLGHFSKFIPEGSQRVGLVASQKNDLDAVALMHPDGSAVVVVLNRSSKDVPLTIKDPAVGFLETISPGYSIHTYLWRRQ
Method in brief: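 Normal human glucocerebrosidase (0.2 nM) with blue fluorogenic substrate (80 uM final) in citrate/phosphate pH 5.9 with 10mM sodium taurocholate, 0.01% tween-20; 40 min RT, NaOH/glycine stop; fluorescence Ex 365/Em 440; AC50 from a titration from 0.6 nM upwards.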

[18] = biological target: Cytochrome P450 1A2 (Homo sapiens) (UniProt P05177); assay: p450-cyp1a2 (AID 410; calls by dose curve; also: potency is read from the fitted curve at half-maximal effect)
Method in brief: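 Luminescent demethylation readout: Luciferin-ME (100uM, equal to Km) turned over by 20nM CYP1A2 for 60 min at room temperature after NADPH regeneration addition, following 10 min compound preincubation. Normalization used 57 uM furafylline as full inhibition.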

[19] = biological target: Glucocorticoid receptor (Homo sapiens) (UniProt P04150); assay: GR-EFC Redistribution (AID 451; calls by dose curve; also: potency is read from the fitted curve at half-maximal effect); details: CHO-K1 GR-EFC translocation, beta-gal luminescence, 2 h
Method in brief: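 CHO-K1 cells stably expressing nuclear-localized β-gal enzyme acceptor and GR fused C-terminally to the enzyme donor fragment; ligand-driven nuclear translocation restores β-gal by complementation. Compounds titrated up to 46 uM final, 2 h at 37 °C; luminescence read.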

[20] = biological target: Mitogen-activated protein kinase 10 (Mus musculus) (UniProt Q61831); assay: JNK3 AlphaScreen Assay (AID 530; active = well fitted curve in either direction with a large enough effect, not every such curve was filed as active;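 also: kinase came from lysate of stimulated human HepG2 cells; signal reports phosphorylation of biotinylated GST-cJun 1-79 at Ser73 with 10 µM ATP; % is scaled to controls: 0 for no effect and ±100 for the full control effect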)
Method in brief: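 Phosphorylation of biotinylated GST-cJun(1-79) at Ser73 is measured by AlphaScreen proximity luminescence. Enzyme is JNK3 in HepG2 lysates activated with interleukin-1beta and tumor necrosis factor alpha; ATP is 10 uM final.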

[21] = biological target: 3',5'-cyclic-AMP phosphodiesterase 4B (Homo sapiens) (UniProt Q07343); assay: qHTS Assay for Inhibitors of PDE-IV (AID 607; active = well fitted activation curve with a large enough effect in the main read-out, with a control signal flat, not every such curve was filed as active; also: % of control where 0% means no effect)
Sequence of 3',5'-cyclic-AMP phosphodiesterase 4B (Homo sapiens) (Q07343 whole entry, looked up): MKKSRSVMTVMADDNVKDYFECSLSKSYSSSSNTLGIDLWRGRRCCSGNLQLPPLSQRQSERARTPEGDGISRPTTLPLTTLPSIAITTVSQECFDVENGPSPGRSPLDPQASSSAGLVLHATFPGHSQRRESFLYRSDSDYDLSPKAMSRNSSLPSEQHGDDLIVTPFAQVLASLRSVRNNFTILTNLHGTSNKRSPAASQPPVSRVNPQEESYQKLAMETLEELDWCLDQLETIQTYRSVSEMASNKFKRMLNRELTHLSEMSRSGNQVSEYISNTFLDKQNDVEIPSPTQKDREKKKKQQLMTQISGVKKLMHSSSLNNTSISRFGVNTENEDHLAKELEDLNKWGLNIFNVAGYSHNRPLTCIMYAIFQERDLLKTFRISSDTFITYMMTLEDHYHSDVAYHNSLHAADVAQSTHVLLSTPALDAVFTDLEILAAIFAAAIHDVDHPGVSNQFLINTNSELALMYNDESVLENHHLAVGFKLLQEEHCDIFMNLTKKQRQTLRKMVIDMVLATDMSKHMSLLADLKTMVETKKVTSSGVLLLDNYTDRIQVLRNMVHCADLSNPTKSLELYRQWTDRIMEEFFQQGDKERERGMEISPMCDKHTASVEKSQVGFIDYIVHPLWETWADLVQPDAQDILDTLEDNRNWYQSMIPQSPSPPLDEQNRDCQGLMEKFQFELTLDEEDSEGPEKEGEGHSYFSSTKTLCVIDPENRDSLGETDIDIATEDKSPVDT
Method in brief: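 ACTOne HEK293 cells carry a modified cAMP-gated CNG channel and express endogenous PDE4; plated 1000 cells/well, compounds up to 22.9 uM final. Membrane-potential dye fluorescence (ex 535/em 590) was read; parental cells received 10 uM forskolin + 100 uM RO 20-1724.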

[22] = biological target: Cytochrome P450 2D6 (Homo sapiens) (UniProt P10635); assay: qHTS Assay for Inhibitors and Substrates of Cytochrome P450 2D6 (AID 891); also: potency is read from the fitted curve at half-maximal effect; nearly all actives have a fitted effect of over 60% in size
Sequence of Cytochrome P450 2D6 (Homo sapiens) (P10635 whole entry, looked up): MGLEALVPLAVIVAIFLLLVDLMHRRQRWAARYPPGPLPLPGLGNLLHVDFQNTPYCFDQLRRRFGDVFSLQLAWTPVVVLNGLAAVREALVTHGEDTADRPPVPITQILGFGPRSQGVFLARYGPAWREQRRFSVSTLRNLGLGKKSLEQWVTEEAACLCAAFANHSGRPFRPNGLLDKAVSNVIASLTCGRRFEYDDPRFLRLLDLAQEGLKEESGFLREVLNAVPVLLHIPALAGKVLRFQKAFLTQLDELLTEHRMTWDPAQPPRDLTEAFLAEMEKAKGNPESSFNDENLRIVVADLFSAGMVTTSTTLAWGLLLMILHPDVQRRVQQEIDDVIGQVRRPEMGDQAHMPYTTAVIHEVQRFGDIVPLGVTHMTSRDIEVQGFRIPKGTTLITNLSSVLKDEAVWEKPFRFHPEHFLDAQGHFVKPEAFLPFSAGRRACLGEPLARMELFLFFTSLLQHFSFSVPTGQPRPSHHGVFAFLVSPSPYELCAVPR
Method in brief: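 Luminescent read-out of luciferin formed by 5 nM human CYP2D6 demethylating 30 uM Luciferin-ME EGE (Km level) over 60 min at room temperature after NADPH regeneration addition. Data normalized to full inhibition by 1.43 uM quinidine.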

COC(=O)c1cc(Br)c(=O)n(Cc2ccc3c(c2)OCO3)c1
inactive: activity change, negative = inhibition [1] -2.94% [at 17.2 µM] | activity change, negative = inhibition [2] 2.18% [at 17.2 µM] | Potency [3] > 20.6 µM | Potency [4] | Potency [5] | activation [6] -3.61% [at 17.1 µM, percent relative to cAMP agonist control] | Potency [7] | activity change, negative = inhibition [8] 5.45% [at 30.8 µM] | activation [9] 2.16% [at 30.8 µM]

CCCc1cc2c(-c3ccccc3)cc(=O)oc2cc1OCc1ccc(C(=O)O)o1
-42%: activity [13]
-44.4%: activity [10]
inactive: Potency [5] | Potency [6] | Potency [7] | Potency [8] | Potency [9]
-57.8%: activity [12]
active: Potency [4] 75.7 µM | Potency [11] 24.1 µM

CC(NC(=O)Nc1ccc(O)cc1)(C(F)(F)F)C(F)(F)F
inactive: activity change, negative = inhibition [1] 5.47% [at 17.2 µM] | activity change, negative = inhibition [2] 11.8% [at 17.2 µM] | outcome [14] | Potency [3] > 20.6 µM | activation [15] 8.6% | Potency [4] | Potency [5] | activation [6] -12.7% [at 17.1 µM, percent relative to cAMP agonist control] | Potency [7] | activity change, negative = inhibition [8] -9.73% [at 30.8 µM] | activation [9] 3.78% [at 30.8 µM]

COC(=O)c1cc(Br)c(=O)n(CCc2ccc(F)cc2)c1
inactive: activity change, negative = inhibition [1] 4.29% [at 17.2 µM] | activity change, negative = inhibition [2] -12.1% [at 17.2 µM] | outcome [14] | Potency [3] > 20.6 µM | Potency [4] | Potency [5] | Potency [6] | Potency [7] | Potency [8] | Potency [9]

CSC1=NSC2=NC(=O)/C(=C\c3coc4ccccc4c3=O)C(=N)N12
inactive: Potency [4] | Potency [8]
active: Potency [16] 5.17 µM | Potency [5] 89.1 µM | Potency [6] 100 µM | Potency [7] 16.9 µM | Potency [9] 44.7 µM

CC(C)=CCC1=C(OCC(=O)O)C(=O)c2ccccc2C1=O
inactive: Potency [17] > 11.4 µM | activity change, negative = inhibition [1] 18.8% | outcome [14] | Potency [3] > 46 µM | Potency [19] > 9.22 µM | activity change, negative = inhibition [20] 15.2% [at 11.4 µM] | Potency [21] | Potency [5] | Potency [6] | Potency [7] | Potency [8]
active: Potency [18] 0.501 µM | Potency [22] 3.16 µM | Potency [4] 84.9 µM
